Test results reported in a collection of fitness landscapes (doi:10.1016/j.celrep.2020.107928).
In all, about 81,000 sequences were measured (“one-hybrid fitness for binding parS DNA”: median about -0.17, highest 2% from about 0.51 on). What follows is part of a selection rich in the highest values, with near analogues and random picks from the rest.

B1: Caulobacter ParB omega fusion; a variant is named by its letters at X, in order, B8GW30 (parent)
chain: MESVVVGEPGMSEGRRGLGRGLSALLGEVDAAPAQAPGEQLGGSREAPIEILQRNPDQPRRTFREEDLEDLSNSIREKGVLQPILVRPSPDTAGEYQIVAGERAWRAAQRAGLKTVPIMVRELDDLAVLEIGIIENVQRADLNVLEEALSYKVLMEKFERTQENIAQTIGKSXSHVANXMRLLXLPDEVQSYLVSGELTAXHARAIAAAADPVALAKQIIEGGLSVRETEALARKAPNLSAGKSKGGRPPRVKDTDTQALESDLSSVLGLDVSIDHRGSTGTLTITYATLEQLDDLCNRLTRGI

Variants of: B1
Assay: one-hybrid fitness for binding parS DNA (scaled: cognate 1, non-cognate 0); higher = stronger binding
Settings: with parS DNA site
Procedure, shortened: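 Bacterial one-hybrid selection in E. coli USO rpoZ- hisB- pyrF- with a HIS3 reporter carrying the site 19 bp from the promoter, screening Caulobacter ParB libraries with four specificity codons randomised (NNS). Cells grew 48 hours at 37°C on M9-minus-histidine plus 0.1 mM IPTG and 5 mM 3-AT. Plasmids before and after selection were Illumina-sequenced, three replicate libraries pooled, and variants under 10 reads dropped. Fitness is the log change in variant-to-wild-type read ratio, rescaled to cognate 1, non-cognate 0.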

| Variant | one-hybrid fitness for binding parS DNA |
| --- | --- |
| RVNP | ≤ 0.2 |
| RVCT | 0.926 |
| RVGD | ≤ 0.2 |
| RVCM | 0.382 |
| RVNT | 0.899 |
| RVNH | ≤ 0.2 |
| RVGT | 0.924 |
| RVGN | 0.451 |
| RVCY | 0.462 |
| PRGK | ≤ 0.2 |
| VWDG | ≤ 0.2 |
| IEKT | ≤ 0.2 |
| VALY | ≤ 0.2 |
| GQET | ≤ 0.2 |
| SLYK | ≤ 0.2 |
| GKPL | ≤ 0.2 |
| RCET | 0.758 |
| RHEK | ≤ 0.2 |
| RAEI | ≤ 0.2 |
| RAET | 0.68 |
| RHEM | 0.214 |
| RRET | 0.674 |
| RPET | ≤ 0.2 |
| RDET | ≤ 0.2 |

| Variant | one-hybrid fitness for binding parS DNA |
| --- | --- |
| RHET | 0.734 |
| RAEK | ≤ 0.2 |
| EKRG | ≤ 0.2 |
| SQQG | ≤ 0.2 |
| TPYC | ≤ 0.2 |
| VTLR | ≤ 0.2 |
| QKRV | ≤ 0.2 |
| QSKN | ≤ 0.2 |
| QNAM | ≤ 0.2 |
| EGGH | ≤ 0.2 |
| VPIN | ≤ 0.2 |
| DWQR | ≤ 0.2 |
| RIEK | ≤ 0.2 |
| RIET | 0.709 |
| RGET | 0.308 |
| PFET | ≤ 0.2 |
| RSET | 0.653 |
| REET | ≤ 0.2 |
| RMEM | 0.309 |
| RMET | 0.731 |
| EFET | ≤ 0.2 |
| RIEF | ≤ 0.2 |
| RFET | 0.655 |
| RMEF | ≤ 0.2 |

| Variant | one-hybrid fitness for binding parS DNA |
| --- | --- |
| PTPR | ≤ 0.2 |
| QSVP | ≤ 0.2 |
| AQRA | ≤ 0.2 |
| WPTL | ≤ 0.2 |
| GPKW | ≤ 0.2 |
| RKET | 0.799 |
| RTEN | 0.349 |
| RTET | 0.75 |
| RKEY | 0.401 |
| RKER | ≤ 0.2 |
| RLET | 0.783 |
| RLEK | ≤ 0.2 |
| RTEP | ≤ 0.2 |
| RLEY | 0.458 |
| AEWH | ≤ 0.2 |
| ISIL | ≤ 0.2 |
| LPPC | ≤ 0.2 |
| TELP | ≤ 0.2 |
| PLFM | ≤ 0.2 |
| HICT | ≤ 0.2 |
| SMNV | ≤ 0.2 |
| SGQL | ≤ 0.2 |
| LYHP | ≤ 0.2 |
| RGQA | 0.364 |

| Variant | one-hybrid fitness for binding parS DNA |
| --- | --- |
| RDQA | ≤ 0.2 |
| DTQA | ≤ 0.2 |
| RSQA | 0.555 |
| RMQA | 0.574 |
| NTQA | ≤ 0.2 |
| RCQA | 0.593 |
| RWQA | 0.404 |
| RHQA | 0.5 |
| RTQA | 0.627 |
| VRKH | ≤ 0.2 |
| GAVT | ≤ 0.2 |
| RVVL | ≤ 0.2 |
| YEHG | ≤ 0.2 |
| GAFN | ≤ 0.2 |
| CTDH | ≤ 0.2 |
| PIDR | ≤ 0.2 |
| SPPW | ≤ 0.2 |
| IYKI | ≤ 0.2 |
| CLQA | ≤ 0.2 |
| NLQA | ≤ 0.2 |
| RLQA | 0.616 |
| KMPV | ≤ 0.2 |
| KSYG | ≤ 0.2 |
| MYPR | ≤ 0.2 |

| Variant | one-hybrid fitness for binding parS DNA |
| --- | --- |
| AHSN | ≤ 0.2 |
| MNDG | ≤ 0.2 |
| QPYH | ≤ 0.2 |
| TMHS | ≤ 0.2 |
| PTQT | ≤ 0.2 |
| RAKP | ≤ 0.2 |
| RAVH | 0.202 |
| RAKS | 0.874 |
| RAVS | 0.986 |
| RAKH | 0.239 |
| RAVD | ≤ 0.2 |
| TSEV | ≤ 0.2 |
| RRHL | ≤ 0.2 |
| PNHC | ≤ 0.2 |
| NLGV | ≤ 0.2 |
| RAKK | ≤ 0.2 |
| RAVF | ≤ 0.2 |
| RAVG | 0.923 |
| RAVR | ≤ 0.2 |
| RAKG | 0.937 |
| RAKQ | ≤ 0.2 |
| QLEL | ≤ 0.2 |
| FTDC | ≤ 0.2 |
| NTWT | ≤ 0.2 |

| Variant | one-hybrid fitness for binding parS DNA |
| --- | --- |
| RQDN | 0.431 |
| RQNH | 0.329 |
| RQNS | 0.921 |
| RQNP | ≤ 0.2 |
| RQDP | ≤ 0.2 |
| RQDS | 0.977 |
| PMTF | ≤ 0.2 |
| IRPV | ≤ 0.2 |
| RSLM | 0.32 |
| WKDS | ≤ 0.2 |
| RDKC | 0.282 |
| RCKC | 0.816 |
| RSKN | 0.443 |
| RSKC | 0.943 |
| RSKP | ≤ 0.2 |
| RPKC | ≤ 0.2 |
| IDNS | ≤ 0.2 |
| QCDG | ≤ 0.2 |
| PPSE | ≤ 0.2 |
| KIGR | ≤ 0.2 |
| ANCC | ≤ 0.2 |
| HRKN | ≤ 0.2 |
| RNKH | 0.219 |
| RNVS | 0.674 |

| Variant | one-hybrid fitness for binding parS DNA |
| --- | --- |
| RNVY | ≤ 0.2 |
| RNKY | 0.543 |
| RNYY | 0.297 |
| RNKN | 0.354 |
| RNKS | 0.936 |
| RNVD | ≤ 0.2 |
| RNVP | ≤ 0.2 |
| QADL | ≤ 0.2 |
| QIAH | ≤ 0.2 |
| YERV | ≤ 0.2 |
| YMQL | ≤ 0.2 |
| NLRR | ≤ 0.2 |
| QKLQ | ≤ 0.2 |
| RIFY | 0.462 |
| RIFK | 0.283 |
| RIFG | 0.978 |
| RIAH | 0.279 |
| RIAG | 0.997 |
| RIAP | ≤ 0.2 |
| YDMG | ≤ 0.2 |
| WYYF | ≤ 0.2 |
| GTPA | ≤ 0.2 |
| PTAE | ≤ 0.2 |
| RYIN | 0.269 |

| Variant | one-hybrid fitness for binding parS DNA |
| --- | --- |
| RYPN | ≤ 0.2 |
| RYIK | ≤ 0.2 |
| RYPG | 0.545 |
| RYPH | ≤ 0.2 |
| RYIG | 0.793 |
| PRFW | ≤ 0.2 |
| CGQS | ≤ 0.2 |
| HFIF | ≤ 0.2 |
| GKTS | ≤ 0.2 |
| RLHS | 0.96 |
| RLNS | 0.932 |
| RLHH | 0.204 |
| RLRH | 0.223 |
| RLSS | 0.991 |
| RLSD | ≤ 0.2 |
| RLRS | 0.875 |
| RLNH | 0.252 |
| RLHP | ≤ 0.2 |
| RLND | ≤ 0.2 |
| RLRP | ≤ 0.2 |
| RLSN | 0.455 |
| QPVT | ≤ 0.2 |
| TWLF | ≤ 0.2 |
| MFNG | ≤ 0.2 |

| Variant | one-hybrid fitness for binding parS DNA |
| --- | --- |
| MAAA | ≤ 0.2 |
| NWPE | ≤ 0.2 |
| TFVS | ≤ 0.2 |
| VVQN | ≤ 0.2 |
| YPYG | ≤ 0.2 |
| IVTG | ≤ 0.2 |
| LDGI | ≤ 0.2 |
| ACHY | ≤ 0.2 |
| RLGD | ≤ 0.2 |
| RLYN | 0.487 |
| RLYS | 1.04 |
| RLYD | ≤ 0.2 |
| RLWS | 1.03 |
| RLLH | 0.248 |
| RLWN | 0.443 |
| RLLN | 0.44 |
| RLGP | ≤ 0.2 |
| RLGS | 0.981 |
| RLLS | 1.05 |
| RLWD | ≤ 0.2 |
| YVWS | ≤ 0.2 |
| YNKG | ≤ 0.2 |
| RRYE | ≤ 0.2 |
| YFLW | ≤ 0.2 |

| Variant | one-hybrid fitness for binding parS DNA |
| --- | --- |
| GWSG | ≤ 0.2 |
| SAAF | ≤ 0.2 |
| VKNG | ≤ 0.2 |
| AELV | ≤ 0.2 |
| GLPW | ≤ 0.2 |
| PMAN | ≤ 0.2 |
| YMPP | ≤ 0.2 |
| KVPK | ≤ 0.2 |
| RLDS | 1.01 |
| RLDH | ≤ 0.2 |
| RLDN | 0.416 |
| QGEI | ≤ 0.2 |
| TFSF | ≤ 0.2 |
| YFFS | ≤ 0.2 |
| RGGN | ≤ 0.2 |
| RGWS | 0.573 |
| RGWN | ≤ 0.2 |
| RGGS | 0.733 |
| RGCQ | ≤ 0.2 |
| RGCT | 0.51 |
| RGCN | ≤ 0.2 |
| RGCD | ≤ 0.2 |
| RGGP | ≤ 0.2 |
| RGCS | 0.595 |

| Variant | one-hybrid fitness for binding parS DNA |
| --- | --- |
| RGWD | ≤ 0.2 |
| SEDR | ≤ 0.2 |
| YADT | ≤ 0.2 |
| KCCV | ≤ 0.2 |
| VDHL | ≤ 0.2 |
| DLCC | ≤ 0.2 |
| SLAM | ≤ 0.2 |
| NYMG | ≤ 0.2 |
| RGSS | 0.849 |
| RGQT | 0.58 |
| RGHF | ≤ 0.2 |
| RGSD | ≤ 0.2 |
| RGIH | ≤ 0.2 |
| RGSN | 0.218 |
| RGIS | 0.524 |
| RGHT | 0.519 |
| RGIN | ≤ 0.2 |
| TPNI | ≤ 0.2 |
| SATH | ≤ 0.2 |
| HPWF | ≤ 0.2 |
| TRNA | ≤ 0.2 |
| QQAP | ≤ 0.2 |
| AFMD | ≤ 0.2 |
| PRPT | ≤ 0.2 |

| Variant | one-hybrid fitness for binding parS DNA |
| --- | --- |
| LTYS | ≤ 0.2 |
| WIST | ≤ 0.2 |
| RGRT | 0.676 |
| RGDT | 0.371 |
| RGQN | 0.249 |
| RGQS | 0.803 |
| RGNF | ≤ 0.2 |
| RGQD | ≤ 0.2 |
| RGPT | ≤ 0.2 |
| RGST | 0.601 |
| RGNT | 0.609 |
| RGSY | 0.226 |
| RGYT | 0.475 |
| LTFV | ≤ 0.2 |
| QTHV | ≤ 0.2 |
| HQLT | ≤ 0.2 |
| QKHC | ≤ 0.2 |
| SLYD | ≤ 0.2 |
| GLTA | ≤ 0.2 |
| CINY | ≤ 0.2 |
| YKSG | ≤ 0.2 |
| PKIS | ≤ 0.2 |
| EFPF | ≤ 0.2 |
| DVWS | ≤ 0.2 |

| Variant | one-hybrid fitness for binding parS DNA |
| --- | --- |
| NFYC | ≤ 0.2 |
| DMTG | ≤ 0.2 |
| RGYD | ≤ 0.2 |
| RGHS | 0.73 |
| RGAT | 0.524 |
| RGFT | 0.455 |
| RGRP | ≤ 0.2 |
| RGPS | 0.336 |
| RGAP | ≤ 0.2 |
| RGHH | ≤ 0.2 |
| RGRD | ≤ 0.2 |
| RGRS | 0.932 |
| RGHD | ≤ 0.2 |
| RGYS | 0.586 |
| NMTN | ≤ 0.2 |
| HQTD | ≤ 0.2 |
| CKKK | ≤ 0.2 |
| SMHA | ≤ 0.2 |
